Source: the supplement of paper PMC3334620
The full ranking holds about 33,000 sequences; the median of “E-score (-0.5 to 0.5)” is about -0.021, and the highest 2% start at about 0.32. The sample holds the highest values, similar sequences and a random draw of the others, so the mix is not that of the screen.

biological target: T1, Zap1 (UniProt P47043); assay: PBM E-score (8-mer binding enrichment) (E-score (-0.5 to 0.5)); higher = stronger / more preferred TF binding; conditions: protein concentration: 200 nM; construct: GST-full length
T1 sequence: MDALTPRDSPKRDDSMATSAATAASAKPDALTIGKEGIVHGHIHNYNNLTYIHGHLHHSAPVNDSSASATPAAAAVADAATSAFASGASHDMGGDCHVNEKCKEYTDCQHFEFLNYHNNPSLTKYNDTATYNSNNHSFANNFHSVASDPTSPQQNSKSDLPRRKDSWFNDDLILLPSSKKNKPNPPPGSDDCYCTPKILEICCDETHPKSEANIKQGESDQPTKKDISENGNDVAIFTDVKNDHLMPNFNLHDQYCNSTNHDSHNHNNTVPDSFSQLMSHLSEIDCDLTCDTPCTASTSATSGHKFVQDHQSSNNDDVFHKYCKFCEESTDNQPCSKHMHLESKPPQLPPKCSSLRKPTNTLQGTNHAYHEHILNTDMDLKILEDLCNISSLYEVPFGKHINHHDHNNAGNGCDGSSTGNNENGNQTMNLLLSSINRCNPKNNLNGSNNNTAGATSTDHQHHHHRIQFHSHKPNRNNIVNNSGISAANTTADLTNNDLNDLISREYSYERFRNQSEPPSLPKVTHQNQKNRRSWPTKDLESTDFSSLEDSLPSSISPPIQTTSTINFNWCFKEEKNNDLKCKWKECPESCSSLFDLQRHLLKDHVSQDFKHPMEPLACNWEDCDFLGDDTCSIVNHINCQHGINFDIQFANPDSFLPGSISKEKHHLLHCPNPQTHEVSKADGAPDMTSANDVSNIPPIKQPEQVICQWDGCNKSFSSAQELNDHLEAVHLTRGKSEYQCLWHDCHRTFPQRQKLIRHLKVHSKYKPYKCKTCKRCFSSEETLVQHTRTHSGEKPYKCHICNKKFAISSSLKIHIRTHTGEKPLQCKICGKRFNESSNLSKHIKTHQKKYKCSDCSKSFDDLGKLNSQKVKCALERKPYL
Outline: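 Yeast transcription factors, full-length or as DNA-binding domains, were expressed with a GST tag using PURExpress in vitro transcription/translation. At about 100-200 nM they were applied to universal all-10-mer Agilent arrays, double-stranded by primer extension on fresh or once-stripped slides. Fluorescent anti-GST detected bound protein, and masliner normalised the scans. E-scores for ungapped eight-base words, pooled with reverse complements, came from the Universal PBM Analysis Suite.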

Sequence	PBM E-score
AGGCTAGA	-0.15
AAACCTCA	0.232
GAGGTCAC	0.392
GTAACCTA	0.458
ATCAACGC	-0.0956
ACCCTGCA	0.394
AACGGTCG	0.114
ACTGTCGA	-0.0508
ACTAGATA	0.115
CCTCTGAC	0.139
CTTGGTTC	0.232
ATGACCCA	0.397
AGCCTTGG	-0.208
CCGCGCGC	0.0679
AATAACGC	-0.0593
GGCACAGA	-0.267
CATTAACG	0.0999
TCCCTTAA	0.0619
GTTAACCA	0.338
AGCCTTAT	-0.0493
ACATCTGG	0.0376
GCCGGTCA	0.0353
GGTACCAA	0.337
GAAACATC	-0.0445
CGGTTACG	0.401
CCTCAATC	0.158

Sequence	PBM E-score
CGGGGCTA	-0.15
GCGCACAC	-0.234
CAGGGGTC	0.321
CTAGGTTA	0.42
ATCTAGGC	-0.197
ACCTTGAC	0.266
CCCAAAGG	0.23
CTACCAAG	0.0784
CAAACCAC	0.0159
GATGGTAC	0.199
AGCGGTTG	0.216
TCCCCTAA	0.0699
CTTGAGCC	-0.111
CATCAAGG	0.0235
TGGTTAAA	0.379
AACAACCG	0.1
ATGGGTAG	0.238
ATGTACCC	0.216
GCGCCTTA	-0.066
AATGACCA	0.334
GAAGGTGA	0.116
CGGTATAA	0.0772
ATTACCAA	0.18
GACTTGCA	-0.0829
AAGATGCA	0.0988
CATGACGC	-0.108

Sequence	PBM E-score
ACAGAAAG	0.11
ACGGTCAA	0.177
ACCCACCT	0.213
CCAGGGCG	-0.178
CGGCTAGA	-0.178
AAAATAAC	0.21
AGTACCAT	0.127
GGTGTCAC	0.0261
CTGTTACA	0.0543
CCGGTTAG	0.159
AGAGGTCC	0.201
AAACCTAT	0.164
ACTGAATC	-0.0382
TAGGTTGA	0.101
GCGGTTGA	0.149
GCGGGGCC	-0.0181
ACCCTACG	0.361
AAGGGTCT	0.136
CGATACCC	0.275
GGTAGTAC	0.248
GCAGGGTA	0.373
ACAACCCT	0.443
ACGGGTTC	0.0245
AGGGTAAG	0.373
TACTATAA	0.249
CGAGGGGC	0.0476

Sequence	PBM E-score
AAGAGCTA	-0.0268
AGTACCCA	0.289
GAGACCAC	0.15
GCTCTCTA	-0.246
CAAGGTCC	0.151
ACAAAAAC	0.182
GGAGGGGA	-0.0565
GATACCCA	0.184
ACCCTTCT	0.272
GCGGGTCA	0.367
CGTCATTA	-0.145
CCGGTGCG	0.0015
ATTCACTC	-0.105
GGCCAGCC	-0.142
GATTAACC	0.173
ATCCTTTA	0.092
GACAGCGA	-0.275
CAGTAACC	0.44
GAACCATA	0.206
AGCGCCAG	-0.256
ACTGTGGG	-0.145
CCCCACCA	0.119
GAACCGCA	0.149
GGGTTAAC	0.403
AGGTTGCG	0.333
TAGGACGA	-0.113

Sequence	PBM E-score
GGCCAGTA	0.177
TTAGAGAA	-0.0471
GCTTACCA	0.0792
AGGAAACC	0.272
AGTTAAAC	0.0887
GCGGGTAA	0.106
TATACTAA	0.0714
ACCTCGAT	0.245
ATAAAGAT	0.00332
AAACCCTA	0.423
ACCTTGAA	0.337
AAAGGTAT	0.293
CTGGTTAA	0.225
GTCGATGA	-0.149
AACCATAC	0.159
GCTTTAAC	0.186
AGCCTTAA	-0.0565
GAATAACC	0.438
AGAGAAAC	-0.0339
CCCCTGCG	-0.17
GACCATAA	0.287
TACCCTAA	0.435
ATACCCTA	0.459
CTTCCCAA	-0.213
CAGCTCAA	-0.0501
ACATAGCC	-0.0651

Sequence	PBM E-score
CCACAAGA	0.0787
CCCCTGAG	-0.0275
CGGTGACC	0.327
ACCCTCAG	0.325
CAGCATGG	-0.00544
AGTATCCG	-0.013
GCTAATCC	-0.0663
GATATATA	0.2
CGCTAGCC	-0.373
CATACAGC	-0.249
AGGTTAAA	0.376
AGCCTCTA	-0.101
AAAAGGAT	0.0556
ACCCTTGA	0.383
ACGATGGG	-0.169
GGGTCAGA	0.0808
AAATCTTG	0.0159
CAGGGTGC	0.0059
CCAAGCCA	-0.122
GGTAACAA	0.38
GCTAACCC	0.32
GGTTGTGA	0.374
GTTATATA	0.359
GCATAACA	0.0518
CGACCACC	0.15
ACTTGCAC	-0.141

Sequence	PBM E-score
ACCAGTTA	0.206
ACCTTTCC	0.107
CATAAACG	0.0839
AGTTATAC	0.104
TCACAGAA	-0.00307
ATTAATAA	0.21
AAGGTTTG	0.176
AGGGTACT	0.441
CATAGAGC	-0.238
ACATAACG	0.0512
AAGTCACA	-0.034
ATGGGTTG	0.234
AATTCTTG	-0.0794
AGTTATAG	0.148
ATCGAATG	-0.106
CGGTTATA	0.405
AGCCTGAG	-0.0458
CGCCACTC	-0.113
AAGGGTGC	0.134
CCCCAGGG	0.319
ACCCCAAG	0.311
ACTGGTTA	0.405
AGCAGCCG	0.0213
CGGAGTTC	0.0089
AGATGGAT	-0.254
ATCCTTAG	-0.192

Sequence	PBM E-score
GGAGCGAC	-0.122
GCTGTTAC	-0.104
AAAGGGGT	0.32
CTTCTCCC	-0.213
GGCGGTAA	0.125
CAAGGTTC	0.0224
CCGTAACG	0.0821
GCCTTTTA	0.0912
CCCCTCCC	0.0739
CGGGTTGC	0.18
AGACGGGC	-0.112
CTTAGGGC	0.0876
TACGACGA	-0.0483
ATACCCCC	0.221
GGGTCACC	0.438
ACGGGTCG	0.116
CACTCTGG	-0.151
AAATGAAA	0.23
CCTCGAGG	0.331
CAACCTTC	0.313
ACCCTAGC	0.247
ATGTAACC	0.395
GAAGGGTA	0.421
CGTACGAC	-0.126
AGTAGTCA	-0.276
ATTATATA	0.207

Sequence	PBM E-score
GTTGAACA	-0.15
TGACCAAA	0.28
CGAGAAAC	0.0891
CCCACCCC	0.149
AATCAGTC	-0.107
AAAGGGTC	0.363
CTAGGTCA	0.117
TACCCGCA	0.364
CAAACCTA	0.166
AAACCTGT	0.0581
ATTCTTGA	0.0771
ACAGGGGG	-0.225
CACGCTAG	-0.21
ACCCCCAC	-0.286
AAGGTCAC	0.417
CGCCTTCA	-0.26
GGGTAACC	0.46
AAGGGTGT	0.316
CCTTAACC	0.438
